Test results taken from the supplement of paper PMC10849652.
Targets with a hit are over-represented here; the source holds about 8,800 in all. About 0.5% of all pairs of compound and target were hits. Unmarked numbers belong to inactive results.

How the values were obtained:
Assay in all cases: log2 fold change, soluble protein after heating vs DMSO (PISA); higher = thermal stabilisation; K562 lysate, 10 uM; active = over 0.2 and 3.5 SD of the protein, either way, in both replicates (recomputed)
ibrutinib = compound: C=CC(=O)N1CCC[C@@H](n2nc(-c3ccc(Oc4ccccc4)cc3)c3c(N)ncnc32)C1 [ibrutinib]
Summary of the method: (§1)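 Values give the log-two fold change in thermal stability against solvent controls, from duplicates. Crude K562 extract at 1 mg/mL protein, made by dounce homogenisation in PBS pH 7.4 with 1 mM MgCl2, was treated with 10 μM compound for 30 min. After 3 min heating across 48°C-58°C, aliquots were pooled, adjusted to 0.5% NP-40 at 4°C and centrifuged at 21,000xg for 90 min. The supernatant was measured by TMTpro 16plex LC-MS/MS with channel sums equalised.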

[1] = compound: CC(=O)c1cnc2ccc(-c3cc(Cl)c(O)c(Cl)c3)nc2c1N[C@H]1CC[C@H](CN(C)C)CC1
Summary of the method: as §1

ralimetinib = compound: CC(C)(C)Cn1c(N)nc2ccc(-c3[nH]c(C(C)(C)C)nc3-c3ccc(F)cc3)nc21 [ralimetinib]
Summary of the method: as §1

[2] = compound: CC(C)(O)CC(=O)NCCn1ccc2ncnc(Nc3ccc(Oc4cccc(C(F)(F)F)c4)c(Cl)c3)c21
Summary of the method: as §1

[3] = compound: CC(C)C1=C2N=C(C=C(N2N=C1)NCC3=CC=CC=C3)NCCCCCCN
Summary of the method: as §1

[4] = compound: CC1=C(C(CC(=O)N1)C2=CC=C(C=C2)C(F)(F)F)C(=O)NC3=C(C=C4C(=C3)C=NN4)F
Summary of the method: as §1

[5] = compound: CC1=C(C2=C(C=C1)C(=O)C3=CC=CC=C3N2CCCN)C
Summary of the method: as §1

[6] = compound: CC1=C(C=C(C=C1)NC(=O)C2=CC(=CC=C2)C(C)(C)C#N)NC3=CC4=C(C=C3)N=CN(C4=O)C
Summary of the method: as §1

[7] = compound: CC1=C(C=C(C=C1)NC(=O)C2=CC(=CC=C2)N(C)C)NC(=O)C3=CC=C(C=C3)O
Summary of the method: as §1

[8] = compound: CC1=CC=C(C=C1)SC2=C3C=C(SC3=CN=C2)C(=O)N
Summary of the method: as §1

vemurafenib = compound: CCCS(=O)(=O)Nc1ccc(F)c(C(=O)c2c[nH]c3ncc(-c4ccc(Cl)cc4)cc23)c1F [vemurafenib]
Summary of the method: as §1

[9] = compound: CCCS(=O)(=O)Nc1ccc(F)c(C(=O)c2c[nH]c3ncc(Cl)cc23)c1F
Summary of the method: as §1

barasertib = compound: CCN(CCCOc1ccc2c(Nc3cc(CC(=O)Nc4cccc(F)c4)[nH]n3)ncnc2c1)CCOP(=O)(O)O [barasertib]
Summary of the method: as §1

[10] = compound: CC[C@@H]1C(=O)N(C)c2cnc(Nc3ccc(C(=O)NC4CCN(C)CC4)cc3OC)nc2N1C1CCCC1
Summary of the method: as §1

volasertib = compound: CC[C@@H]1C(=O)N(C)c2cnc(Nc3ccc(C(=O)N[C@H]4CC[C@H](N5CCN(CC6CC6)CC5)CC4)cc3OC)nc2N1C(C)C [volasertib]
Summary of the method: as §1

[11] = compound: CCn1c(C(=O)N(C2CC2)C2CC2)cc2c3c(ncn3C)c(Nc3cc(C)n(C)n3)nc21
Summary of the method: as §1

[12] = compound: CCn1cc(-c2ccnc3[nH]c(-c4cccc(CN(C)C)c4)cc23)c(-c2ccc(NC(=O)N(C)C)cc2)n1
Summary of the method: as §1

[13] = compound: CN1CCC(CNc2ccc3ncc(-c4cccc(OC(F)(F)F)c4)n3n2)CC1
Summary of the method: as §1

saracatinib = compound: CN1CCN(CCOc2cc(OC3CCOCC3)c3c(Nc4c(Cl)ccc5c4OCO5)ncnc3c2)CC1 [saracatinib]
Summary of the method: as §1

sotrastaurin = compound: CN1CCN(c2nc(C3=C(c4c[nH]c5ccccc45)C(=O)NC3=O)c3ccccc3n2)CC1 [sotrastaurin]
Summary of the method: as §1

Chain of UniProt Q9UBM7 (Q9UBM7 whole entry, looked up): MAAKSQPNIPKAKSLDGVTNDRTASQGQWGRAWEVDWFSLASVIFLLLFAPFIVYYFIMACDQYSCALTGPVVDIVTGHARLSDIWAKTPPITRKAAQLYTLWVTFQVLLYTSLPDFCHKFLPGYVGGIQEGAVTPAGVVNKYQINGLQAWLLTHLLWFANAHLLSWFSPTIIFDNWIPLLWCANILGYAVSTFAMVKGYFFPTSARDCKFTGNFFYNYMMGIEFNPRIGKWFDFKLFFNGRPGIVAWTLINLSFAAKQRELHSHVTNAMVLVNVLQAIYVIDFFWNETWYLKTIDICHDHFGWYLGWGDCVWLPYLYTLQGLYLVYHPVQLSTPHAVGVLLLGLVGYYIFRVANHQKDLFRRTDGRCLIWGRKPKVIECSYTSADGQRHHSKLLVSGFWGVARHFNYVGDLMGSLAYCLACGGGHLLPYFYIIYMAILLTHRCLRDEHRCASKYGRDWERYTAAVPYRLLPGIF
Chain of UniProt Q5RI15 (Q5RI15 whole entry, looked up): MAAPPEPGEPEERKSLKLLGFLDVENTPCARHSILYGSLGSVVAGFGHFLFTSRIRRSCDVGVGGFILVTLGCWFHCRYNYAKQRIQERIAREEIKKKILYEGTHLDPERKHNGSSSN
Chain of UniProt P17812 (P17812 whole entry, looked up): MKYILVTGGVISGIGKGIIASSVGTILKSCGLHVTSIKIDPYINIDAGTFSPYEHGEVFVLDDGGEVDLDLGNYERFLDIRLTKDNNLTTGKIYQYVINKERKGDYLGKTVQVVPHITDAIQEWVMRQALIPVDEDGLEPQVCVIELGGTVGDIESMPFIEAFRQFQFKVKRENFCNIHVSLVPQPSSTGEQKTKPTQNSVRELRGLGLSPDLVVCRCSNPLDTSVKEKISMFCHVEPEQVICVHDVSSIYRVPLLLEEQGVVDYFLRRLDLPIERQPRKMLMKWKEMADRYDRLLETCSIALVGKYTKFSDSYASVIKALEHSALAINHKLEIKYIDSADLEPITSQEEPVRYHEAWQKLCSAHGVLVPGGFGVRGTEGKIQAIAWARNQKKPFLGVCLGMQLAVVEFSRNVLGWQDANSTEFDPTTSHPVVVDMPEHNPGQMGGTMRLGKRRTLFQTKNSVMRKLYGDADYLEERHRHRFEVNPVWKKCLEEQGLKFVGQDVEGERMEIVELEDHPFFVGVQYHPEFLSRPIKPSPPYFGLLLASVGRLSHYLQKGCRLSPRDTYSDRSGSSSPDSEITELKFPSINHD
Chain of UniProt Q8WUH1 (Q8WUH1 whole entry, looked up): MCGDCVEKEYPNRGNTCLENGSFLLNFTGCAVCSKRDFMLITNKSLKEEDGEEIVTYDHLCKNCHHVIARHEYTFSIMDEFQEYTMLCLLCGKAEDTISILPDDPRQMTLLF
Chain of UniProt O75911 (O75911 whole entry, looked up): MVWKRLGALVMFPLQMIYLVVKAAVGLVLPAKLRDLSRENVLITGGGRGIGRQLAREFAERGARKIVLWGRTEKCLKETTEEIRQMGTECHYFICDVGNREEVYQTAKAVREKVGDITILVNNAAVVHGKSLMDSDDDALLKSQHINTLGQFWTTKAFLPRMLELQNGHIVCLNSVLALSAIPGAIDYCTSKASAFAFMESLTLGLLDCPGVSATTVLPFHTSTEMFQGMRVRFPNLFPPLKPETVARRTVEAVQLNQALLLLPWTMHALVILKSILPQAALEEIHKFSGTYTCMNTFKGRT
Chain of UniProt O96017 (O96017 whole entry, looked up): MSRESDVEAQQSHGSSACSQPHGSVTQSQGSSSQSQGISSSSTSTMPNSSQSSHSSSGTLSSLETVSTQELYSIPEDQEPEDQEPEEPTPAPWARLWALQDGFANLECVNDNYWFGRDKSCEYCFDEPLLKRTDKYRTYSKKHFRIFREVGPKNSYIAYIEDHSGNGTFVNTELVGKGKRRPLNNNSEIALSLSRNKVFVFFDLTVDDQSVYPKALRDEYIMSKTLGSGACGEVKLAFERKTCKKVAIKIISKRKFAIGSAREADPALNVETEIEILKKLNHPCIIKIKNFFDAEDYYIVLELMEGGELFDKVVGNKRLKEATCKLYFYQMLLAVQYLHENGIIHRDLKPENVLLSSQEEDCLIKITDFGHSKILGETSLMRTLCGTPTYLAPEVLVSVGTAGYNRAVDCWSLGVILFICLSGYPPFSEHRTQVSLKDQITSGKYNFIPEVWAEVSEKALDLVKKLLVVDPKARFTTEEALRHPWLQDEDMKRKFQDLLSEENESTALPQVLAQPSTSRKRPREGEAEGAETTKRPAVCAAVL
Chain of UniProt Q9H5X1 (Q9H5X1 whole entry, looked up): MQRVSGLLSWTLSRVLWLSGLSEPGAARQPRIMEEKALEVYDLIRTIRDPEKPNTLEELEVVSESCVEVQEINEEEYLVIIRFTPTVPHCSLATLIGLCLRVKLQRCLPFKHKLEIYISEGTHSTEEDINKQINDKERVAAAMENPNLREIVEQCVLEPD
Chain of UniProt P00374 (P00374 whole entry, looked up): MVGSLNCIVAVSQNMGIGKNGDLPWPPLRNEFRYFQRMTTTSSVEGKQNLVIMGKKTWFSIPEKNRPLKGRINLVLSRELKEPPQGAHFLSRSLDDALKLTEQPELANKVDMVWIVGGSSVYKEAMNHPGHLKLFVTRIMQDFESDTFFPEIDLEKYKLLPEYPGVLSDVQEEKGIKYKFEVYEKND
Chain of UniProt Q9BQ75 (Q9BQ75 whole entry, looked up): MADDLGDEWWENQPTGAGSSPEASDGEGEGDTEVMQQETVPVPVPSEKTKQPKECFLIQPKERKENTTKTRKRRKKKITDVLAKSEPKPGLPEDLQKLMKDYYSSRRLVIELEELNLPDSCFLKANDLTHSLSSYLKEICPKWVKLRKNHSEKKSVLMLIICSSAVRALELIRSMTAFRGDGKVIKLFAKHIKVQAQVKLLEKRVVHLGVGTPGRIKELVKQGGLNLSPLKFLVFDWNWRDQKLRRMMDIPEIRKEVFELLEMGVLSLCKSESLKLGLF
Chain of UniProt O00148 (O00148 whole entry, looked up): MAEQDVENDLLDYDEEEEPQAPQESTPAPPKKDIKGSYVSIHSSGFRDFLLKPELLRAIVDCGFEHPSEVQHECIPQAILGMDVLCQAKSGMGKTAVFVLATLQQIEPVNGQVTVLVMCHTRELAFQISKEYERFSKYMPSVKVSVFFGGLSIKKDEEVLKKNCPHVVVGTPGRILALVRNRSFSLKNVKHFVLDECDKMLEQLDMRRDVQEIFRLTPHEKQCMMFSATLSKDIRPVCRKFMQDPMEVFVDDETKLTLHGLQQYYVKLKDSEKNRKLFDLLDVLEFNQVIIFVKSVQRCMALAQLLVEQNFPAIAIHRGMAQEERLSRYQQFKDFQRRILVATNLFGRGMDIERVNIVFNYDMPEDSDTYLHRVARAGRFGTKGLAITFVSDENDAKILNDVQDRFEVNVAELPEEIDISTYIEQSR
Chain of UniProt P14868 (P14868 whole entry, looked up): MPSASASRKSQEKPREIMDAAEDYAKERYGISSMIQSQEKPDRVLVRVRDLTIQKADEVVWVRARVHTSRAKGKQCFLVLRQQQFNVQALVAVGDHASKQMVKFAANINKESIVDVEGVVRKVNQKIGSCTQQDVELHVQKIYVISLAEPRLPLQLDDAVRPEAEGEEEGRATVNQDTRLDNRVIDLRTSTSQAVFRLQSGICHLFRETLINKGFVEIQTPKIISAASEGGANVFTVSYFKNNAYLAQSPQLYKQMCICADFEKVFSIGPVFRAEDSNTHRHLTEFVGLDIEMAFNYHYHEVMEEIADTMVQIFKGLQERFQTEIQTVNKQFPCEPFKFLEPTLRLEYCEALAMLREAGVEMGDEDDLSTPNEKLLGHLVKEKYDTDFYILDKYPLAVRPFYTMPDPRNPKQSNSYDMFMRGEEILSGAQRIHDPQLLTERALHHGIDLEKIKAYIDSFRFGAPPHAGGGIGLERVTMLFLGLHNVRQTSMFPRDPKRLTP
Chain of UniProt P57737 (P57737 whole entry, looked up): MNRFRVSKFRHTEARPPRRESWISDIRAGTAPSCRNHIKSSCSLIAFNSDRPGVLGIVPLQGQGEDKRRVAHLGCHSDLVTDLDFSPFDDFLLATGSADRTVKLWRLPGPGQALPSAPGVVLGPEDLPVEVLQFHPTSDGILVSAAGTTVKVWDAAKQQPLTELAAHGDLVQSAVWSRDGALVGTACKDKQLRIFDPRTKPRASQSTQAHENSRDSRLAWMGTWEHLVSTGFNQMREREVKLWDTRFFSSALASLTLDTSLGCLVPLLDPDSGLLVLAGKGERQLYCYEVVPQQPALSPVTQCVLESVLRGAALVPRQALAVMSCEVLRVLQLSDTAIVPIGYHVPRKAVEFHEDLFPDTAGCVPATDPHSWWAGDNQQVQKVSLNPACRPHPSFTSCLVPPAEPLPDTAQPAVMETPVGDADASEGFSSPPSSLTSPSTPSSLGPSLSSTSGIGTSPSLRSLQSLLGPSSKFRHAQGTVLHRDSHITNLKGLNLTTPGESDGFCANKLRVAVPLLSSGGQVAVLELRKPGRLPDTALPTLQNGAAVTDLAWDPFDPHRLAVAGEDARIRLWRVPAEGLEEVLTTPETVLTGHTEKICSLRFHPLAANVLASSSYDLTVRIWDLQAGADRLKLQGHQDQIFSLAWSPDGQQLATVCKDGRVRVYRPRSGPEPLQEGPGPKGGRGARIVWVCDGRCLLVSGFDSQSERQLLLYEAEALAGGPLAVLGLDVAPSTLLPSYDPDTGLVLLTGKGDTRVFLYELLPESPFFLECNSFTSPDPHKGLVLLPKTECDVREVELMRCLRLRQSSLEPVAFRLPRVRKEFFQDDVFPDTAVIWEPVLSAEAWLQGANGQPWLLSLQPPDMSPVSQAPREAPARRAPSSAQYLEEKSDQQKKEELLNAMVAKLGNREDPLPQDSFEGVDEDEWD
Chain of UniProt Q92564 (Q92564 whole entry, looked up): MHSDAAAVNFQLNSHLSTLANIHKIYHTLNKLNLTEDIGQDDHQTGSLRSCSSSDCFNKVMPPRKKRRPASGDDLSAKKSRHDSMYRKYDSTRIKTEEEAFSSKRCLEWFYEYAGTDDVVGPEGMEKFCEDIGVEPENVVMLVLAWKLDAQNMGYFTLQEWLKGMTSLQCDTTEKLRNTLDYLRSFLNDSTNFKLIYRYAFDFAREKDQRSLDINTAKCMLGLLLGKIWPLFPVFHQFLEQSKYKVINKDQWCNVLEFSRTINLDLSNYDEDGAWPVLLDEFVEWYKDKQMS

Target	log2 fold change (ibrutinib)	log2 fold change [1]	log2 fold change (ralimetinib)	log2 fold change [2]	log2 fold change [3]	log2 fold change [4]	log2 fold change [5]	log2 fold change [6]	log2 fold change [7]	log2 fold change [8]	log2 fold change (vemurafenib)	log2 fold change [9]	log2 fold change (barasertib)	log2 fold change [10]	log2 fold change (volasertib)	log2 fold change [11]	log2 fold change [12]	log2 fold change [13]	log2 fold change (saracatinib)	log2 fold change (sotrastaurin)
DARS (UniProt P14868)	0.009	0.021	0.049	0.04	0.001	-0.003	0.027	-0.019	0.026	0.053	0.02	0.021	0.021	-0.099	-0.043	0.062	0.026	-0.012	0.018	0.011
CUEDC2 (UniProt Q9H467)	0.056	0.044	0.001	-0.032	0.026	-0.027	-0.014	0.052	0.018	-0.082	0.06	0.001	0.026	0.038	0.027	-0.084	0.694 (active)	-0.07	0.002	0
CORO7 isoform 3 (UniProt P57737)	-0.01	0.002	0.016	0.031	0.009	-0.013	-0.006	-0.006	0.02	0.005	0.031	0.013	0.008	-0.042	-0.01	0.016	0.044	-0.175	0.004	0.008
DHFR (UniProt P00374)	-0.013	0.155	-0.058	0.016	0.024	-0.018	-0.013	-0.029	0.025	0.033	-0.047	0.206 (active)	0.061	-0.035	0.013	0.046	0.072	-0.019	-0.008	0.042
DDX39A (UniProt O00148)	-0.005	0.062	-0.009	0.029	0.022	0	0.009	-0.032	-0.016	-0.004	0.021	0.021	0.047	-0.049	-0.071	-0.028	-0.041	-0.027	-0.032	-0.002
CRABP2 (UniProt P29373)	-0.039	0.061	0.097	-0.015	-0.002	0.176	-0.088	-0.028	0.082	-0.03	0.128	0.007	0.528	-0.139	0.026	-0.005	0.089	-0.003	0.092	0.001
CTPS1 (UniProt P17812)	-0.045	0.01	-0.017	-0.015	-0.022	-0.012	0.024	0.004	0.017	0.02	-0.008	0.016	-0.024	-0.065	-0.04	0.026	-0.041	-0.011	0.007	0.021
DLGAP5 (UniProt Q15398)	0.004	0.02	-0.018	0.005	-0.036	-0.009	-0.007	-0.012	0.016	-0.003	0.01	0.009	0.007	-0.018	-0.013	0	-0.024	0.019	0.013	-0.004
CHURC1 isoform 2 (UniProt Q8WUH1)	0.055	0.05	0.027	-0.077	0.07	-0.065	0.057	0.085	-0.102	0.004	0.019	-0.166	0.194	0.038	0.129	0.018	-0.108	0.024	-0.071	-0.013
COX20 isoform 2 (UniProt Q5RI15)	0.28	0.017	0.084	0.032	-0.003	-0.007	-0.04	0.003	0.001	-0.023	0.011	-0.011	-0.329	0.144	0.021	-0.015	0.623 (active)	-0.232	-0.015	0.001
CMSS1 (UniProt Q9BQ75)	-0.012	-0.016	-0.002	-0.011	0.047	-0.015	0.027	-0.059	0.019	-0.004	-0.011	0.005	0.023	-0.007	-0.011	0	0.212	-0.086	0.007	-0.003
DCUN1D4 isoform 3 (UniProt Q92564)	0.064	0.078	-0.033	-0.057	0.018	-0.009	-0.078	-0.027	0.029	-0.059	0.066	0.075	-0.027	-0.321 (active)	0.049	-0.02	-0.036	0.02	0.005	0.028
DHCR7 (UniProt Q9UBM7)	-0.026	0.016	0.071	-0.042	-0.018	0.01	-0.007	-0.017	-0.011	-0.002	-0.02	0.004	0.029	-0.061	-0.036	0.025	-0.033	-0.069	0.017	-0.041
CHEK2 (UniProt O96017)	0.04	-0.043	-0.011	0.081	0.211	0.013	-0.002	-0.041	0.073	0.013	-0.059	0.042	0.087	-0.06	-0.044	0.051	0.08	-0.057	-0.036	0
DHRS3 (UniProt O75911)	0.064	-0.07	0.048	-0.023	0.034	-0.001	-0.069	-0.015	-0.046	0.045	0.082	0.012	-0.01	-0.03	0.033	-0.041	-0.061	0.034	0.029	0.013
CIAO2A (UniProt Q9H5X1)	0.005	0.044	0.053	-0.034	0.056	0.032	-0.06	-0.026	-0.067	-0.02	-0.028	-0.032	0.094	-0.042	-0.007	0.026	0.233	-0.203	0.033	0.034
